Screens: PubChem, several laboratories
Sampled rows, rich in hits. Any-hit rate of the full collection: about 1.5%.
eLon inh – inhibitors of E. coli Lon protease; P0A9M0; purified E. coli Lon protease, fluorescence polarization; inhibition, % at 7.94 µM; 360,000 tested, 0.42% active; AID 602123; in the data active means inhibition above about 13%, passing the limit was not always enough;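 further: 0% = enzyme with probe and DMSO and 100% = no enzyme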
MEX-5 binding – C. elegans MEX-5 TCR-2 RNA binding activity | Q9XUB2 | MEX-5/FITC-TCR2 RNA binding, fluorescence polarization; stronger effect = lower value | activity score (negative = inhibition of binding), % at 10 µM | 300,000 tested, 0.38% active;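 active means inhibition past about -25% in most replicates, and total fluorescence under double the plate's negative control median, limit read from the data; inconclusive means replicates evenly split on the limit, or fluorescence at least double controls; inactive means too little inhibition in most replicates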;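 further: 0% = DMSO and -100% = 5 µM competing unlabeled TCR2 RNA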
BCLXL inh – Bcl-xL (human) inhibition; Q07817; GST-Bcl-xL / FITC-Bim BH3 peptide fluorescence polarization; inhibition, % at 10.9 µM; 320,000 tested, 0.7% active;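 active means inhibition above the mean of all tested compounds plus 3 SD, cutoff set per campaign, cut at about 30% in these data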;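 further: 0% = DMSO wells and 100% = unlabeled Bim-BH3 peptide competitor; inhibitors lower millipolarization by displacing the labeled peptide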
MCL1-BIM inh – MCL1-BIM-BH3 interaction inhibition (human) | GST-MCL1 / FITC-Bim-BH3 fluorescence polarization | inhibition, % at 10.9 µM | Q07820 | 320,000 tested, 0.68% active;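 active means inhibition above the mean inhibition of all tested compounds plus 3 SD, set per campaign, cut at about 40% in these data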;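 further: 0% = DMSO wells and 100% = unlabeled Bim-BH3 peptide control; higher means more loss of mP so more displacement of Bim peptide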
GLD-1 RNA inh – GLD-1-TGE RNA interaction inhibition (C. elegans). Q17339. purified GLD-1 + fluorescein TGE RNA, fluorescence polarization. inhibition, % at 5.96 µM. 320,000 tested, 0.44% active. AID 2280;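 active means percent inhibition above a per-plate cutoff, the plate mean of test compounds plus 3 SD, cut at about 30% in these data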;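 further: 0% = DMSO wells with GLD-1 and probe and 100% = wells lacking GLD-1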
Target sequence (Q17339 whole entry, looked up): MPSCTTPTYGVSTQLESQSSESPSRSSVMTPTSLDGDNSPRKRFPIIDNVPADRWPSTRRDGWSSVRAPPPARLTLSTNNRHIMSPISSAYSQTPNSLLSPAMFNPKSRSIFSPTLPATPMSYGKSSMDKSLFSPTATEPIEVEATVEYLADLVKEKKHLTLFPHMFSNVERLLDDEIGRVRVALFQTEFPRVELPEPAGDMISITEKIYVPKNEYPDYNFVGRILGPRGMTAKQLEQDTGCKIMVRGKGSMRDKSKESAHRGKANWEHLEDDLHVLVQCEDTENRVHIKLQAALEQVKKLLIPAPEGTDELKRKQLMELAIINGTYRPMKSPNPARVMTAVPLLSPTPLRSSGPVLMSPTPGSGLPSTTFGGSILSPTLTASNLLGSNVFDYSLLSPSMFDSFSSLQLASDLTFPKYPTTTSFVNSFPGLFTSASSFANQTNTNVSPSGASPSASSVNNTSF
EBV gp42 block – EBV gp42 inhibition. 220,000 tested, 0.42% active. Fluorescence polarization binding assay, mP read-out. inhibition, % (tested at 21.74 µM); in the data active means inhibition above about 50%
Target sequence (Q1HVG2 whole entry, looked up): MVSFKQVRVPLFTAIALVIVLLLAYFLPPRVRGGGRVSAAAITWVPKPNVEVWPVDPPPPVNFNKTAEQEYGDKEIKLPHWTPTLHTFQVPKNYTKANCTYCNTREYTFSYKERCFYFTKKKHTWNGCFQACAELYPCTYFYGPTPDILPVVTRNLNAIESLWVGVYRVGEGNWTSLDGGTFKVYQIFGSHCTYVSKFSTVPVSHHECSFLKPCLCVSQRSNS
Bcl-xL conf – counter-screen for MCL1 inhibitors: confirmation of human Bcl-xL inhibitors. shares compounds with MCL1-BIM inh. GST-Bcl-xL / FITC-Bim BH3 peptide FP binding. inhibition, % at 10.9 µM. 1,700 tested, 54% active;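 active means inhibition above a cutoff equal to the mean inhibition of all tested compounds plus 3 SD, cut at about 30% in these data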;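 further: 0% = DMSO wells and 100% = unlabeled Bim BH3 control peptide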
MCL1 inh confirm – confirmation of human MCL1 and BIM-BH3 interaction inhibitors | shares compounds with MCL1-BIM inh | inhibition, % at 10.9 µM | AID 2168 | 1,700 tested, 61% active | GST-MCL1 / FITC-Bim-BH3 fluorescence polarization;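 active means inhibition above the average of all tested compounds plus 3 SD, cut at about 40% in these data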;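 further: 0% = DMSO wells and 100% = unlabeled Bim-BH3 control peptide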
The depositor's hits bear a star; ? = inconclusive; / = not tested or not shown; + = active, no number.

SMILES	eLon inh	MEX-5 binding	BCLXL inh	MCL1-BIM inh	GLD-1 RNA inh	EBV gp42 block	Bcl-xL conf	MCL1 inh confirm
Fc1ccc(C2=CC(c3ccc(Br)o3)n3ncnc3N2)cc1 (centres undefined)	136.7*	/	179.9*	+	163.4*	62.2*	124.6*	156.0*
CCn1c(SC(C)C(=O)NC2CCCC2)nc2cc(S(N)(=O)=O)ccc21 (centres undefined)	-11.0	/	-11.9	-9.4	0.1	/	/	/
N#C/C(=C\C=C\c1ccccc1[N+](=O)[O-])C(=O)NCc1ccccc1	7.2	0.8	9.9	6.7	8.2	/	/	/
O=C(CN1CCSCC1)N1CCc2[nH]c3ccc(Br)cc3c2C1	/	-1.1	/	/	/	-2.6	/	/
CCC(=O)Nc1ccc(C(=O)COC(=O)c2nc3nccc(C)n3n2)cc1	-14.5	/	2.9	53.9*	8.4	/	1.2	52.3*
COc1ccc(NC(=O)/C=C/c2cccc(Br)c2)cn1	12.4	-33.4*	90.6*	98.8*	67.2*	/	74.2*	85.5*
O=c1[nH]c2ccccc2n1CCC1CCCCC1	-4.3	2.2	-1.2	-6.9	4.1	-0.9	/	/
Cc1nc2ccccn2c1C(=O)N/N=C/c1ccc([N+](=O)[O-])o1	5.6	-0.5	23.3	41.1*	6.5	-1.4	24.4	53.7*
Cc1ccc2[nH]c3c(c2c1)CN(C(=O)CN1c2ccc(F)cc2CCC1C)CC3 (centres undefined)	7.9	0.1	-2.6	-13.3	3.5	-9.5	/	/
C=CCOc1cccc(C2C(C(=O)c3cccs3)=C(O)C(=O)N2Cc2cccnc2)c1 (centres undefined)	1.8	0.2	9.4	2.1	2.4	10.1	/	/
COc1ccc(C2C(C(=O)c3cccs3)=C(O)C(=O)N2c2nncs2)cc1 (centres undefined)	61.6*	-85.1*	139.4*	160.7*	113.5*	132.9*	143.9*	165.3*
O=c1oc2c(O)c(O)cc3c(=O)oc4c(O)c(O)cc1c4c23	-5.8	/	74.1*	97.2*	8.4	86.5*	79.4*	98.2*
Cc1nnc(SCC(=O)Nc2sc3c(c2C(=O)c2ccccc2)CCCC3)s1	-5.7	0.9	5.7	4.3	5.9	7.5	/	/
CCn1cc(C(=O)NN)c(=O)c2cc(F)c(N3CCOCC3)cc21	0.6	-0.2	7.1	41.1*	-7.1	/	15.2	29.2
NC(=O)c1ccsc1N	/	-34.7*	176.7*	189.4*	118.5*	9.4	10.8	2.0
CCC(=O)Oc1ccc2c(c1)O/C(=C\c1ccco1)C2=O	30.4	-19.3	111.5*	117.9*	89.0*	31.9	46.8*	76.1*
CC1(C(=O)O)CCC(C(=O)N2CCCCC2)C1(C)C (centres undefined)	1.7	0.4	6.5	5.6	10.0	-12.7	/	/
Cc1ccc(S(=O)(=O)Nc2ccc(C(=O)N3CCN(c4ccccc4O)CC3)cc2)cc1[N+](=O)[O-]	1.8	0.1	1.5	0.1	-8.0	/	/	/
CN(C)CCNc1ncnc2c1ncn2[C@H]1CN(Cc2ccc(Cl)cc2)C[C@@H](CO)O1	-10.1	/	/	/	/	/	/	/
COc1ccc2[nH]c(C(=O)Nc3ncc(C)cc3Br)cc2c1	-0.8	0.3	13.6	51.9*	8.2	-4.7	4.2	1.3
O=C(c1nc2ccc(Cl)cn2c1CN1CCCC1)N1CCc2ccccc2C1	2.3	-22.2	56.6*	67.4*	37.2*	/	62.7*	87.2*
CCc1sc(C(C2C(=O)CC(C)(C)CC2=O)C2C(=O)CC(C)(C)CC2=O)cc1[N+](=O)[O-]	11.4	-4.0	16.2	43.0*	7.8	7.3	15.1	56.6*
Cc1nc2nc(-c3cccs3)cn2nc1C	11.8	-10.9	105.6*	112.8*	72.4*	68.4*	100.2*	126.7*
COc1ccc(OC)c2nc3c(cc12)CCC3	-5.2	2.5	52.5*	52.9*	32.5*	/	9.6	5.2
CCOC(=O)N1CCN(S(=O)(=O)c2ccc(F)c(C(=O)Nc3cccc(Cl)c3C)c2)CC1	2.1	-1.0	3.2	5.9	2.5	9.6	/	/
SMILES	eLon inh	MEX-5 binding	BCLXL inh	MCL1-BIM inh	GLD-1 RNA inh	EBV gp42 block	Bcl-xL conf	MCL1 inh confirm
O=C(NCCc1ccc(F)cc1)c1coc(=O)c(Br)c1	-0.8	-2.9	1.8	-1.5	2.5	/	/	/
COc1ccc(OC)c2[nH]c(=O)c(CCNS(=O)(=O)c3ccc(Cl)cc3)cc12	-9.8	/	1.3	44.2*	-10.8	4.4	6.3	3.4
Nc1ccc(N2CCCCCC2)cc1	/	/	26.7	41.7*	20.6	-12.9	38.3*	57.4*
CCCCc1cc(=O)oc2cc(C)c(CN3CCCC3)c(O)c12	7.3	-2.0	9.5	26.4	10.3	-2.8	/	/
COc1ccc2oc(C(=O)N3CCN(S(=O)(=O)c4cccc([N+](=O)[O-])c4)CC3)c(C)c2c1	0.9	0.5	-0.3	46.5*	7.3	/	5.7	8.5
CC(C)CNC(=O)NC(=O)COc1ncnc2sccc12	-3.9	-1.8	14.3	53.9*	7.4	-0.3	8.9	14.4
O=C(O)CCNc1ccc(NCCC(=O)O)c2c1C(=O)c1ccccc1C2=O	26.3	-54.6*	114.4*	153.9*	77.4*	/	101.6*	129.9*
O=C(CCO)c1ccc(O)cc1	-2.5	-18.4	17.4	75.5*	15.8	9.7	36.7*	79.6*
Cc1noc(C)c1S(=O)(=O)N(CC(=O)NCc1ccccc1)c1ccc(C(C)C)cc1	7.8	-2.8	-0.2	2.0	-0.7	/	/	/
O=C(NN1C(=O)/C(=C/c2ccc(O)c([N+](=O)[O-])c2)SC1=S)c1ccccc1Cl	-18.4	-17.5	-20.3	-32.2	-35.1	-29.4	/	/
O=Cc1c(Sc2ccccn2)nc2ccccn2c1=O	-1.3	3.7	53.0*	63.1*	24.3	-4.1	3.0	8.4
COc1cc(C(=S)N2CCN(c3ccccc3Cl)CC2)cc(O)c1O	-5.5	-2.5	24.8	58.4*	14.4	-11.6	33.9*	71.2*
CC(C)(C)C1CC=C2C(C#N)=C(N)C(C#N)(C#N)C(c3cccs3)C2C1 (centres undefined)	/	-41.2*	60.5*	62.7*	61.9*	/	114.5*	145.0*
O=C1CNC(=S)N1CCOc1ccccc1	11.0	-0.6	-3.4	-8.9	-16.7	-10.2	/	/
CC(NC(=O)c1ccc(NC(=O)CC2SC(N3CCCC3)=NC2=O)cc1)c1ccc(S(N)(=O)=O)cc1 (centres undefined)	-0.5	1.9	4.5	-2.0	4.4	/	/	/
CC1(C)CN(c2ccc(Br)cc2)C(=O)[C@H]1CC(=O)Nc1ccccc1	2.8	/	/	/	/	/	/	/
